According to PubChem BioAssay (Tox21):
Results filed as inconclusive are left out. The source made the active and inactive calls. Unless noted, the call rests on the fitted dose curve; in most records, active means well fitted curve in the direction sought with a large enough effect in the repeat runs; inconclusive means weak or mixed curves; inactive means no such curve, though single readings can be large; an effect the other way counts as inactive or inconclusive.

What was measured:
[1] = qHTS assay to identify small molecule antagonists of the thyroid receptor (TR) signaling pathway - cell viability counter screen (AID 743064); further: nearly all actives have a fitted effect of over 50% in size
Outline: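 GH3.TRE-Luc cells, 4 h pre-plating; cpd + T3 1 nM final; 37 °C 23.5 h; CellTiter-Fluor 30 min; fluorescence read.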

[2] = qHTS assay to identify small molecule antagonists of the thyroid receptor (TR) signaling pathway (AID 743065); further: nearly all actives have a fitted effect of over 55% in size
Outline: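 Antagonism measured as loss of luciferase signal in GH3 cells stably carrying a TRE-luciferase reporter, co-treated with compound and T3 (1 nM final) for 23.5 h at 37 C. Viability was read in the same well by CellTiter-Fluor.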

[3] = tested on: thyroid hormone receptor (rat, GH3 cells); experiment: qHTS assay to identify small molecule agonists of the thyroid receptor (TR) signaling pathway (AID 743066; calls by dose curve)
[4] = molecular target: Estrogen receptor (Homo sapiens) (UniProt P03372); experiment: qHTS assay to identify small molecule antagonists of the estrogen receptor alpha (ER-alpha) signaling pathway (AID 743069; active means well fitted curve in the direction sought with a large enough effect in the signal ratio in the repeat runs, not every such curve was filed as active; the % refers to the signal ratio)
Outline: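 Antagonist mode: compounds in DMSO were co-added with 17beta-estradiol to ER-alpha-bla HEK293 cells (2% charcoal-stripped serum) and left 18 h at 37C. Reporter inhibition was measured as FRET fluorescence after 2 h LiveBLAzer substrate at room temperature.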

[5] = qHTS assay to identify small molecule antagonists of the estrogen receptor alpha (ER-alpha) signaling pathway - cell viability counter screen (AID 743074; calls by dose curve;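 further: HEK293 cells carrying ER-alpha-UAS-bla reporter stimulated with 17beta-estradiol; nearly all actives have a fitted effect of over 45% in size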)
[6] = molecular target: Estrogen receptor (Homo sapiens) (UniProt P03372); experiment: qHTS assay to identify small molecule agonists of the estrogen receptor alpha (ER-alpha) signaling pathway (AID 743075; calls by dose curve;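 further: HEK293 GripTite cells with ER-alpha and UAS-driven beta-lactamase reporter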)
[7] = molecular target: Estrogen receptor (Homo sapiens) (UniProt P03372); experiment: qHTS assay to identify small molecule agonists of the estrogen receptor alpha (ER-alpha) signaling pathway using the BG1 cell line (AID 743079); conditions: BG1Luc4E2 cells, ERE-luciferase agonist, 22 h; activation: at 70.3 µM (top of the series); further: nearly all actives have a fitted effect of over 20% in size; further: potency means the concentration at half of the fitted maximal effect
[8] = qHTS assay to identify small molecule antagonists of the estrogen receptor alpha (ER-alpha) signaling pathway using the BG1 cell line (AID 743080; calls by dose curve;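 further: BG1 cells stimulated with 17beta-estradiol alongside compound; nearly all actives have a fitted effect of over 25% in size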)
Outline: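 Endogenous full-length ER-alpha in BG1-Luc-4E2 cells drives a stably integrated 4×ERE luciferase gene; compounds were tested against 17beta-estradiol over 21.5 h, with luminescence and multiplexed viability fluorescence recorded.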

[9] = qHTS assay to identify small molecule antagonists of the estrogen receptor alpha (ER-alpha) signaling pathway using the BG1 cell line - cell viability counter screen (AID 743081);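 further: compound given together with 17beta-estradiol as the ER stimulus; nearly all actives have a fitted effect of over 45% in size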
Aromatase (Homo sapiens) = Aromatase (Homo sapiens) (UniProt P11511); experiment: qHTS assay to identify aromatase inhibitors (AID 743083); further: nearly all actives have a fitted effect of over 55% in size
[10] = qHTS assay to identify aromatase inhibitors - cell viability counter screen (AID 743084);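 further: cells stimulated with testosterone during compound exposure; nearly all actives have a fitted effect of over 55% in size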
[11] = qHTS assay to identify small molecule that activate the aryl hydrocarbon receptor (AhR) signaling pathway - cell viability counter screen (AID 743086);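 further: HepG2 liver cells carrying the AhR DRE luciferase reporter; nearly all actives have a fitted effect of over 45% in size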
Outline: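 Cytotoxicity counter screen: CellTiter-Fluor signal (30 min, 37 C) in 4000 HepG2 cells/well carrying the DRE-luciferase reporter, following 24 h compound exposure at 37 C.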

[12] = molecular target: Peroxisome proliferator-activated receptor gamma (Homo sapiens) (UniProt P37231); experiment: qHTS assay to identify small molecule agonists of the peroxisome proliferator-activated receptor gamma (PPARg) signaling pathway (AID 743094; active means well fitted activation curve with a large enough effect in the signal ratio in the repeat runs, not every such curve was filed as active; the % refers to the signal ratio)
Outline: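 Agonism was assessed in a beta-lactamase reporter system, HEK293H cells with a stably integrated UAS-bla construct under PPARg control; the 17 h treatment at 37C preceded a 1 h room-temperature FRET substrate read.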

[13] = molecular target: Peroxisome proliferator-activated receptor gamma (Homo sapiens) (UniProt P37231); experiment: qHTS assay to identify small molecule antagonists of the peroxisome proliferator-activated receptor gamma (PPARg) signaling pathway (AID 743191; calls by dose curve; further: nearly all actives have a fitted effect of over 30% in size)
Outline: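 Beta-lactamase reporter under UAS control in HEK293H PPARg-bla cells; compound treatment 17 h at 37C. Read-out: fluorescence intensity after 1 h room-temperature incubation with LiveBLAzer B/G FRET substrate.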

[14] = qHTS assay to identify small molecule antagonists of the peroxisome proliferator-activated receptor gamma (PPARg) signaling pathway - cell viability counter screen (AID 743194); further: nearly all actives have a fitted effect of over 55% in size
Outline: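 Viability was measured as CellTiter-Glo luminescence in GeneBLAzer PPARg UAS-bla HEK293H cells. These cells had been exposed 17 h at 37 C to compounds together with rosiglitazone at 50 nM final, with the beta-lactamase readout taken in the same wells.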

[15] = qHTS assay for small molecule agonists of the antioxidant response element (ARE) signaling pathway (AID 743202; active means well fitted activation curve with a large enough effect in the signal ratio in the repeat runs, not every such curve was filed as active; the % refers to the signal ratio)
Outline: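 After 16 hours of compound treatment at 37 C, HepG2 cells with a stably integrated ARE-driven beta-lactamase reporter were loaded 2 hours at room temperature with LiveBLAzer B/G FRET substrate and fluorescence intensity measured.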

[16] = qHTS assay for small molecule agonists of the antioxidant response element (ARE) signaling pathway - cell viability counter screen (AID 743203; calls by dose curve; further: nearly all actives have a fitted effect of over 55% in size)
Outline: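 ATP content via CellTiter-Glo luminescence served as the viability measure. Cells: ARE-bla HepG2, 2,000 per well. Exposure: 16 hrs, 37C/5% CO2.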

[17] = qHTS assay for small molecule activators of the heat shock response signaling pathway (AID 743210; active means well fitted activation curve with a large enough effect in the signal ratio in the repeat runs, with a control signal flat, not every such curve was filed as active; the % refers to the signal ratio)
Outline: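 Compound exposure lasted 5 h at 37 C in HeLa cells carrying a heat-shock-element-driven beta-lactamase reporter. Read-out: fluorescence intensity after 2.5 h room-temperature loading with LiveBLAzer B/G FRET substrate.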

[18] = molecular target: Aryl hydrocarbon receptor (Homo sapiens) (UniProt P35869); experiment: qHTS assay to identify small molecule that activate the aryl hydrocarbon receptor (AhR) signaling pathway (AID 743085);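 further: HG2L7.5c1 human HepG2 liver cells with stably integrated DRE-driven firefly reporter; nearly all actives have a fitted effect of over 15% in size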
Outline: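 Luminescence read-out: ONE-Glo reagent, 30 min at room temperature, in HG2L7.5c1 HepG2 reporter cells treated 24 h at 37C. Viability was measured beforehand by CellTiter-Fluor fluorescence after 30 min at 37C.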

[19] = qHTS assay for small molecule activators of the heat shock response signaling pathway - cell viability counter screen (AID 743209); further: nearly all actives have a fitted effect of over 50% in size
Outline: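 Compounds dissolved in DMSO were added to overnight-plated HSE-bla HeLa cells and left 5 h at 37 C. Cell viability was quantified by luminescence using CellTiter-Glo.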
On the % scale 0 is the no-effect control and ±100 the full control effect.

Aryl hydrocarbon receptor (Homo sapiens), sequence (P35869 whole entry, looked up): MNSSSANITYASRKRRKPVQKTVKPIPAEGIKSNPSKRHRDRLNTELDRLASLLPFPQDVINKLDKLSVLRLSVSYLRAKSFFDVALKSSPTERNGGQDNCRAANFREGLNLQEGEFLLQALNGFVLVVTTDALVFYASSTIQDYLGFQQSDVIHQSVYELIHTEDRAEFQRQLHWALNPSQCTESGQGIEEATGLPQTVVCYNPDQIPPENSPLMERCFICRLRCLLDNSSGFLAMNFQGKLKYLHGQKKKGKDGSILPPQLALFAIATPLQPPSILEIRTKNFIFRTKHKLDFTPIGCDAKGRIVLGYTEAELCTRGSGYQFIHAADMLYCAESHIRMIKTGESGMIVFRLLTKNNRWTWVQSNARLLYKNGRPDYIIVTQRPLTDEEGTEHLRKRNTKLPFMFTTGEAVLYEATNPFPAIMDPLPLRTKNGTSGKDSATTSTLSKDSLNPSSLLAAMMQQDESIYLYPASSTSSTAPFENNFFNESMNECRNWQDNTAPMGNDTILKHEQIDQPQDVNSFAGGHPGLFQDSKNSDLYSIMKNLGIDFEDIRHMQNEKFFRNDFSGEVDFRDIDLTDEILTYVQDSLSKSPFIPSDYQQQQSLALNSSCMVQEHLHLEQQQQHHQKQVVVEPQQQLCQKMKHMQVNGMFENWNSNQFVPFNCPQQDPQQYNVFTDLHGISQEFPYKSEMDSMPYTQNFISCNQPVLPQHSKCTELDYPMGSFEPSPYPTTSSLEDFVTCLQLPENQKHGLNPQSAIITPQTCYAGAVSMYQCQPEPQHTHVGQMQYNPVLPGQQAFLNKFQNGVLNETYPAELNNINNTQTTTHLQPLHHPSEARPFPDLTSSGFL
Estrogen receptor (Homo sapiens), sequence (P03372 whole entry, looked up): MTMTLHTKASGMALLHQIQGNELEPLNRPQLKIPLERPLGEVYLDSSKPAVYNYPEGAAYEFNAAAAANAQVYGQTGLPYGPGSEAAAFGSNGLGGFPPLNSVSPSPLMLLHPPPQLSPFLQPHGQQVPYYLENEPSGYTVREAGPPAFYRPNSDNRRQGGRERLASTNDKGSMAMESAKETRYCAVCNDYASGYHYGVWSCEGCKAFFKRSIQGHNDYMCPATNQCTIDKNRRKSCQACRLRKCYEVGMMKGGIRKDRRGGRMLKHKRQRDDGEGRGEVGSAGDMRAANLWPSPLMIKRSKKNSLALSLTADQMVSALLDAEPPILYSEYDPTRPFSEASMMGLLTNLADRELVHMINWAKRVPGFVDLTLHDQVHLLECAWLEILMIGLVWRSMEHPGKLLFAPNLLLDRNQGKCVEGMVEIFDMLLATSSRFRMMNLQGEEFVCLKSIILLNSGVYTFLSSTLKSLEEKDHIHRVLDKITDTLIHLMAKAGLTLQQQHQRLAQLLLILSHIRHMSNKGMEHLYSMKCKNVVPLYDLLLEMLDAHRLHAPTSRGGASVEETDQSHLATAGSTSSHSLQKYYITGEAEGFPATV
Aromatase (Homo sapiens), sequence (P11511 whole entry, looked up): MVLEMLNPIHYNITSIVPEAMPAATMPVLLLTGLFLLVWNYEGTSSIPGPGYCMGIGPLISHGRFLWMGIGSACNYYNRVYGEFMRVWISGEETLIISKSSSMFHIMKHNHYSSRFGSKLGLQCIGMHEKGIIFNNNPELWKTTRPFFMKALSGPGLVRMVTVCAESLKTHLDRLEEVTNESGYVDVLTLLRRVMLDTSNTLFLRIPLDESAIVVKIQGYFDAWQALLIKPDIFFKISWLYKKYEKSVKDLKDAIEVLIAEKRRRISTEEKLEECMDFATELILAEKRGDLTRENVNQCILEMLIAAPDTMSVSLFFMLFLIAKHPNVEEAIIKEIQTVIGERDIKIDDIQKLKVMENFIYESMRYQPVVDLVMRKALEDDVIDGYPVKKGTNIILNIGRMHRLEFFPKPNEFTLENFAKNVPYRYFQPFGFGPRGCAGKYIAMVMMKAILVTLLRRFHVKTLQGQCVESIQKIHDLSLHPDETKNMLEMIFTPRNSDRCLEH
Peroxisome proliferator-activated receptor gamma (Homo sapiens), sequence (P37231 whole entry, looked up): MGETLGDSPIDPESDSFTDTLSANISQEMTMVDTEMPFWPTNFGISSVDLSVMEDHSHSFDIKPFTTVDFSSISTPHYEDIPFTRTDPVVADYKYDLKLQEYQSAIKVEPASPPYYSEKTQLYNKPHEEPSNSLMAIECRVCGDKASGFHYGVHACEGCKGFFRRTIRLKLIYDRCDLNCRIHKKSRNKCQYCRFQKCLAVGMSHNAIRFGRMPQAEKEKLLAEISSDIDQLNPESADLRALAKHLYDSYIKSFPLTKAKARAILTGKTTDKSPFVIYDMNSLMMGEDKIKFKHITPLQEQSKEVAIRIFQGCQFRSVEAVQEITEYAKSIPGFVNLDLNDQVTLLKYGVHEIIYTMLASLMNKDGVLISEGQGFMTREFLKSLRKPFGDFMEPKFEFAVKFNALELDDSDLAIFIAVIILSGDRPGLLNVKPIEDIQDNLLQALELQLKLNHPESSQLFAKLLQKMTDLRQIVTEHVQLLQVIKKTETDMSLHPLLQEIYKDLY

COc1ccc(CCC(=O)c2c(O)cc(O[C@@H]3O[C@H](CO)[C@@H](O)[C@H](O)[C@H]3O[C@@H]3O[C@@H](C)[C@H](O)[C@@H](O)[C@H]3O)cc2O)cc1O
inactive: Potency [1] | Potency [2] | outcome [3] | Potency [4] | Potency [5] | Potency [6] | Potency [7] | Potency [8] | Potency [9] | Potency (Aromatase (Homo sapiens)) | Potency [10] | Potency [11] | Potency [12] | Potency [13] | Potency [14] | Potency [15] | Potency [16] | Potency [17]

O=C(NCCCN1CCOCC1)c1ccc(Cl)cc1
inactive: Potency [1] | Potency [2] | outcome [3] | Potency [4] | Potency [5] | Potency [6] | Potency [7] | Potency [9] | Potency (Aromatase (Homo sapiens)) | Potency [10] | Potency [18] | Potency [11] | Potency [12] | Potency [13] | Potency [14] | Potency [15] | Potency [16] | Potency [19] | Potency [17]

COC(=O)CC(=O)C(C)(C)C
inactive: Potency [1] | Potency [2] | outcome [3] | Potency [4] | Potency [5] | Potency [6] | Potency [7] | Potency [8] | Potency [9] | Potency (Aromatase (Homo sapiens)) | Potency [10] | Potency [18] | Potency [11] | Potency [12] | Potency [13] | Potency [16] | Potency [17]

Nc1ccc(S(=O)(=O)O)c(N)c1
inactive: Potency [1] | Potency [2] | outcome [3] | Potency [4] | Potency [5] | Potency [6] | Potency [7] | Potency [8] | Potency [9] | Potency (Aromatase (Homo sapiens)) | Potency [10] | Potency [11] | Potency [12] | Potency [13] | Potency [14] | Potency [15] | Potency [16] | Potency [19] | Potency [17]

CC(C)CCCC(=O)O
inactive: Potency [1] | Potency [2] | outcome [3] | Potency [4] | Potency [5] | Potency [6] | Potency [7] | Potency [8] | Potency [9] | Potency (Aromatase (Homo sapiens)) | Potency [10] | Potency [18] | Potency [11] | Potency [12] | Potency [13] | Potency [14] | Potency [16] | Potency [19] | Potency [17]

CC(C)(CCl)c1ccccc1
inactive: Potency [1] | Potency [2] | outcome [3] | Potency [4] | Potency [5] | Potency [6] | Potency [7] | Potency [8] | Potency [9] | Potency (Aromatase (Homo sapiens)) | Potency [10] | Potency [18] | Potency [11] | Potency [14] | Potency [15] | Potency [16] | Potency [19]

C=CCCCCCCCCCCCCCCCC
inactive: activity change, negative = cytotoxic [1] -9.44% [at 8.44 µM] | activity, negative = inhibition [2] -26.3% [at 8.44 µM] | activation [3] -0.275% [at 8.08 µM] | activity, negative = inhibition [4] 10.1% [at 6.71 µM] | activity, negative = cytotoxicity [5] -5.03% [at 6.72 µM] | activation [6] -3.79% [at 6.71 µM] | activation [7] 4.88% [at 8.47 µM] | activity change, negative = inhibition [8] 2.27% [at 8.47 µM] | activity change, negative = cytotoxicity [9] 4.81% [at 8.47 µM] | activity, negative = inhibition (Aromatase (Homo sapiens)) 12.3% [at 8.47 µM] | activity change, negative = cytotoxicity [10] 17.8% [at 8.47 µM] | activation [18] -0.177% [at 8.47 µM] | viability change, negative = cytotoxic [11] -2.48% [at 8.47 µM] | activation [12] -3.71% [at 7.08 µM] | ratio activity, negative = inhibition [13] 1.33% [at 5.95 µM] | activity change, negative = cytotoxicity [14] 1.33% [at 5.95 µM] | viability change, negative = cytotoxic [16] -4.17% [at 8.36 µM] | activity change, negative = cytotoxicity [19] 11.1% [at 5.95 µM] | activation [17] -2.33% [at 5.95 µM]

CCC(=O)OC/C=C/c1ccccc1
inactive: Potency [1] | Potency [2] | outcome [3] | Potency [4] | Potency [5] | Potency [6] | Potency [8] | Potency [9] | Potency (Aromatase (Homo sapiens)) | Potency [10] | Potency [11] | Potency [12] | Potency [13] | Potency [14] | Potency [16] | Potency [19] | Potency [17]
active: Potency [7] 68.6 µM

O=C1NCCN1
inactive: Potency [1] | Potency [2] | outcome [3] | Potency [4] | Potency [5] | Potency [6] | Potency [7] | Potency [8] | Potency [9] | Potency (Aromatase (Homo sapiens)) | Potency [10] | Potency [11] | Potency [12] | Potency [13] | Potency [14] | Potency [15] | Potency [16] | Potency [19]

COC(=O)[C@@H]1CC2=CC(=O)CC[C@]2(C)[C@@]23O[C@@H]2C[C@@]2(C)[C@@H](CC[C@@]24CCC(=O)O4)[C@H]13
inactive: Potency [1] | Potency [2] | outcome [3] | Potency [4] | Potency [5] | Potency [6] | Potency [7] | Potency [8] | Potency [9] | Potency (Aromatase (Homo sapiens)) | Potency [10] | Potency [18] | Potency [11] | Potency [12] | Potency [14] | Potency [15] | Potency [16] | Potency [19] | Potency [17]

CNC(=O)N(c1ccccc1)c1ccccc1
inactive: Potency [1] | Potency [2] | outcome [3] | Potency [4] | Potency [5] | Potency [6] | Potency [7] | Potency [8] | Potency [9] | Potency (Aromatase (Homo sapiens)) | Potency [10] | Potency [18] | Potency [11] | Potency [12] | Potency [14] | Potency [16] | Potency [19] | Potency [17]

O=C(O)c1cccc(O)c1
inactive: Potency [1] | Potency [2] | outcome [3] | Potency [4] | Potency [5] | Potency [6] | Potency [7] | Potency [8] | Potency [9] | Potency (Aromatase (Homo sapiens)) | Potency [10] | Potency [18] | Potency [11] | Potency [12] | Potency [13] | Potency [14] | Potency [15] | Potency [16] | Potency [19] | Potency [17]

CCOC(=N)CC(=O)OCC
inactive: Potency [1] | Potency [2] | outcome [3] | Potency [4] | Potency [5] | Potency [6] | Potency [7] | Potency [8] | Potency [9] | Potency (Aromatase (Homo sapiens)) | Potency [10] | Potency [18] | Potency [11] | Potency [12] | Potency [13] | Potency [14] | Potency [15] | Potency [16] | Potency [19] | Potency [17]

CCCOCCOCCO
inactive: Potency [1] | Potency [2] | outcome [3] | Potency [4] | Potency [5] | Potency [6] | Potency [7] | Potency [8] | Potency [9] | Potency (Aromatase (Homo sapiens)) | Potency [10] | Potency [11] | Potency [12] | Potency [13] | Potency [14] | Potency [15] | Potency [16] | Potency [19] | Potency [17]
